This note sets out measurements from ChEMBL document CHEMBL4513216, “Probing the Open Global Health Chemical Diversity Library for Multistage-Active Starting Points for Next-Generation Antimalarials” (ACS Infect Dis, 2020).

In all, about 65,000 compounds went through this assay and about 2,100 (3.2%) showed an effect of 50% or more. The median lay at about -52%. Shown is part of a subset that was picked to be rich in strong results.

The subject of this assay is Plasmodium falciparum. The assay is described as follows: Screen against P. falciparum Asexual Blood Stage (ABS), at 5uM. It is filed as functional, Dd2. To be noted: tested at 5 uM.
Regarding `O=C(N1CCN(CCO)CC1)C1(O)Cc2ccccc2C1`, the INHIBITION is recorded as -1.26%.

For the compound `COC[C@@H]1CC[C@H]2[C@H](CCN2S(=O)(=O)c2ccc(C)cc2)O1`, the INHIBITION was found to be -3.1%.

For the compound `CC(C)Nc1ncnc2c1CCN(C(=O)CCc1ccccc1)CC2`, the INHIBITION is listed as -74.7%.

On to `N#Cc1cc(C#N)c(SCC(=O)Nc2ccc(F)cc2)nc1N`, for which the INHIBITION was found to be 67.3%.

For `CC(=O)N1CCCC(c2ccc(Cc3ccccc3)cn2)C1` (centres undefined), the INHIBITION came out at 60.4%.

Turning to `Cc1ncsc1CN1C[C@H](C(=O)NC2CCCC2)[C@@H]2CCO[C@@H]2C1`, the INHIBITION came out at 1.73%.

In the case of `CCCn1ccnc1CN1CCC(O)(CN2CCCCC2)C1` (centres undefined), the INHIBITION is 18.6%.

As for `Fc1ccc(CCC2CCCN(Cc3c[nH]cn3)C2)c(F)c1` (centres undefined), the INHIBITION amounted to 61.6%.

As for `COc1c(CNC2CCCc3ccccc32)c(C(C)C)nn1C` (centres undefined), the INHIBITION came out at 64.8%.

For `Cc1cccc(C2(CNC(=O)C(C)NC(N)=O)CCCC2)c1` (centres undefined), the INHIBITION was 69.9%.

Turning to `CN1CCCC1c1cccc(Cc2ccccc2F)n1` (centres undefined), the INHIBITION is on record as -1.19%.

`Cc1cnn(CCNCc2csc(-c3cccs3)n2)c1`: the INHIBITION is given as -51.7%.

As for `Cc1nc(CN(C)CC2CCCN(CCc3ccc(Cl)cc3)C2)n(C)n1` (centres undefined), the INHIBITION is on record as 54.3%.

With `CCc1nc(CN2CCCN(c3nn4cc(C)nc4s3)CC2)no1`, the INHIBITION is given as -69%.

In the case of `CN1CCN([C@H]2CCN(C(=O)c3cc(Cl)cn3C)C[C@H]2CCCO)CC1`, the INHIBITION is -28.7%.

Turning to `Cn1cc(Cl)cc1C(=O)N1CCN(Cc2cccs2)CC1`, the INHIBITION was 7.04%.

For the compound `CCC(CN1CCCC1)NC(=O)C1(c2ccc(F)cc2)CC1` (centres undefined), the INHIBITION came out at 59.1%.

As to `O=C1COC2(CCN(CC3CC3)CC2)CN1c1ccsc1`, the INHIBITION was -43%.

As to `CC1c2ncc(CN3CCN(C)CC3)n2CCN1Cc1ccccn1` (centres undefined), the INHIBITION was -124%.

`CCn1ncc2c1C(COCC1CC1)CN(c1ccc(C)nn1)C2` (centres undefined): the INHIBITION is recorded as 40.1%.

On to `Cc1noc(C)c1CN1Cc2ccnn2CC(C(=O)NCC2CC2)C1` (centres undefined), for which the INHIBITION was -30.3%.

For `CNS(=O)(=O)c1cc(C)c2[nH]c(=O)cc(C)c2c1`, the INHIBITION was determined as -73.5%.

For the compound `CN(C)C(=O)C1CN(Cc2ccsc2)Cc2ccnn2C1` (centres undefined), the INHIBITION is listed as -99.4%.

`COc1ccccc1C(O)CNCc1c(C(C)C)nn(C)c1N(C)C` (centres undefined): the INHIBITION was determined as 6.24%.

For `CC1=N[C@@]2(CC[C@@H]3CN(Cc4ccc(C)cc4)C[C@@H]32)C(=O)N1CC1CC1`, the INHIBITION was 30.2%.

As for `O=S(=O)(Cc1ccccc1F)NCCCN1CCCCC1`, the INHIBITION is 19.9%.

As for `CCN(CC)C1CCN(C(=O)c2cc3cc(C)cc(C)c3nc2C)CC1`, the INHIBITION was 56.8%.

Take `O=C(NCc1cnn2cccnc12)c1cccc(CC2CCNCC2)c1`: the INHIBITION was 66.1%.

Turning to `CN(C)CCOCC1CN(CCN(C)C)Cc2ccnn2C1` (centres undefined), the INHIBITION is -8.37%.

`Cc1ccc(-c2cc(C(=O)NCCCc3csc(N)n3)[nH]n2)s1`: the INHIBITION is listed as 66.5%.

Consider `CN1CC2(CCN(Cc3ccoc3)CC2)COc2ccccc2S1(=O)=O`, for which the INHIBITION is recorded as 61.9%.

Regarding `CC(C)c1nc(N2CCC(N3CCCC(O)C3)CC2)c2cnn(C)c2n1` (centres undefined), the INHIBITION is -33.8%.

With `O=C1N(c2ccsc2)CCC12CCCN(CC1CC1)C2` (centres undefined), the INHIBITION came out at 51.6%.

Regarding `COc1c(CNCC(O)c2cccc(F)c2)c(C)nn1C` (centres undefined), the INHIBITION is -92.7%.

As for `c1ccc(OCCNC2CCN(c3ncccn3)CC2)cc1`, the INHIBITION came to -15.2%.

In the case of `CCc1noc(C)c1C(=O)N1CCCCC1Cn1cc(C)cn1` (centres undefined), the INHIBITION is listed as -104%.

For the compound `Cc1cnc(CCN(C)C(=O)c2ccc(O)nc2C)s1`, the INHIBITION is reported as -151%.

Take `Cc1ccc2c(c1)OC(C)(C)CC2NC(=O)C1CCN(C)CC1` (centres undefined): the INHIBITION is recorded as 30.2%.

For the compound `CC(C)CCN1CCc2[nH]nc(C(=O)N3CC=CC3)c2C1`, the INHIBITION is given as -95.1%.

Turning to `c1ccc(COc2cccc(CNC3CCc4ncnn4C3)c2)cc1` (centres undefined), the INHIBITION is 24.8%.

Turning to `Cc1ncc(CN2CCc3nc4cc(C(C)(C)C)nn4c(O)c3C2)n1C`, the INHIBITION is -104%.

For `CCS(=O)(=O)NC(CCSC)C(=O)Nc1cc(F)ccc1C` (centres undefined), the INHIBITION is listed as -26.6%.

For the compound `CN(Cc1ccncn1)C(=O)C1(Oc2ccc(Cl)cc2)CCNCC1`, the INHIBITION amounted to -74.1%.

Take `O=C(C1CCCN(Cc2ccccc2)C1)N1CCc2sccc2C1` (centres undefined): the INHIBITION worked out at 12.7%.

Take `CNS(=O)(=O)c1cccc(C(C)NCc2nccn2C(C)C)c1` (centres undefined): the INHIBITION is given as -9.39%.

In the case of `CC(NC1(CNS(C)(=O)=O)CCOCC1)c1ccccc1` (centres undefined), the INHIBITION is on record as 0.206%.

For the compound `Cc1cncc(C(=O)NCCSCc2cccs2)c1`, the INHIBITION is -11%.

In the case of `CCN(CC)Cc1ccc(C(=O)NC2CCc3cc(Cl)ccc32)o1` (centres undefined), the INHIBITION is 56%.

As for `Cc1occc1C(=O)N1CC[C@H]2C[C@@H](c3nnc(C4CC4)o3)O[C@@H]2C1`, the INHIBITION is recorded as -11.7%.

In the case of `Cc1ccccc1-c1cncc(C2CCN(C)CC2)n1`, the INHIBITION worked out at -69.9%.

On to `COc1ccc(-c2cnc(N(C)C)nc2C2CNCCO2)cc1` (centres undefined), for which the INHIBITION is 28.8%.

As to `CCn1nc(C)c(C(=O)N2CCC(Nc3ccc(C)nn3)CC2)c1C`, the INHIBITION is -18.1%.

As for `CC(C)[C@@H]1CN(CCOc2ccc(Cl)cc2)C[C@H]1NS(C)(=O)=O`, the INHIBITION was 45.9%.

Take `Cc1cc(N2CCN(C(=O)c3cc(Cl)c[nH]3)CC2)nc(N)n1`: the INHIBITION was 69.8%.
